Our source for the composite z-score and z-score values is PubChem BioAssay.

The structures appear in SMILES notation. Activity calls are given as the source filed them.

Experiment [1] can be described thus: binders of probe aFSTL3 on microarray, primary screen, stem cell growth factor project, biochemical, small-molecule microarray, fluorescence 635/667 (AID 1064).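 Note: measures binding of the biotinylated anti-FSTL3 antibody to printed compounds.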 The settings on record: higher = more signal.
A short description of experiment [2]: binders from COS7 lysate, DM2A8 probe, primary screen, torsin A project, cell lysate, small-molecule microarray, fluorescence 635/667 (AID 1065). The settings on record: higher = more signal, COS7 lysate expressing mutant human TOR1A.
Experiment [3] is described as follows: binders of probe aFGF2 on microarray, primary screen, stem cell growth factor project, biochemical, small-molecule microarray, fluorescence 635/667 (AID 1067).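 Note: measures binding of biotinylated aFGF2 protein to printed compounds on slides; z-score merges feature fluorescence and signal-to-noise across triplicate slides.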 The settings on record: higher = more signal.
Experiment [4] in a line: binders of probe aFGF10 on microarray, primary screen, stem cell growth factor project, biochemical, small-molecule microarray, fluorescence 635/667 (AID 1071).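 Note: score merges 667 nm spot intensity and signal to noise from triplicate slides.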 The note with it: higher = more signal.
Experiment [5] addresses Neurogenic locus notch homolog protein 2 (Homo sapiens) (UniProt Q04721). Kind of experiment: Notch2 binders on small-molecule microarrays, primary screen, biochemical, small-molecule microarray, 635 nm fluorescence, stem cell growth factors (AID 1073). The note with it: Notch2 binding, higher = more signal.
In experiment [6] the target is Pro-neuregulin-1, membrane-bound isoform (Homo sapiens) (UniProt Q02297). Description: NRG1 binders on small-molecule microarrays, primary screen, psychiatric disease protein project, biochemical, small-molecule microarray, fluorescence 635/667 (AID 1075).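 Note: score combines 667 nm spot fluorescence with signal to noise.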 The settings on record: NRG1 binding, 635 nm fluorescence, higher = more signal.
Chain of Pro-neuregulin-1, membrane-bound isoform (Homo sapiens) (Q02297 whole entry, looked up, the tested form may be a part, canonical isoform): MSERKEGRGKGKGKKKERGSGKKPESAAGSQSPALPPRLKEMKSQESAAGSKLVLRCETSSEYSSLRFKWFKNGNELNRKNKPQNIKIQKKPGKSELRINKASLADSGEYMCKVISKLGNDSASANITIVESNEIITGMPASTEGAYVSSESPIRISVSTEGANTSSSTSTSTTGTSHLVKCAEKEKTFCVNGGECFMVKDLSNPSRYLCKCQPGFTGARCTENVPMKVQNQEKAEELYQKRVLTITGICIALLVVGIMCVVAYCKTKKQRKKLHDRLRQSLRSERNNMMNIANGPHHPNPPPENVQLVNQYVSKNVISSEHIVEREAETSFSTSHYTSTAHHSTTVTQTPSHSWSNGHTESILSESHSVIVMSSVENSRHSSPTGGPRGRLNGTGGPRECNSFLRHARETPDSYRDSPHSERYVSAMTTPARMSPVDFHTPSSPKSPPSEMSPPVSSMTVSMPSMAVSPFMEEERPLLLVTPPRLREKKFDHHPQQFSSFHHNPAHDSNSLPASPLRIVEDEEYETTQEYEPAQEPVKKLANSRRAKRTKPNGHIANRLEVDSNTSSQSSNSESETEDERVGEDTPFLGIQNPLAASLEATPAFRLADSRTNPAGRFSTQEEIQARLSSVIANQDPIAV
Experiment [7] has as its system Neuregulin-1 EGF-like domain. Kind of experiment: binders of neuregulin-1 EGF-like domain, primary screen, biochemical, small-molecule microarray, 635 nm fluorescence (AID 1081).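 Note: binding of the protein to compounds printed on small-molecule microarray slides.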 The settings on record: small-molecule microarray binding, higher = more signal.
Experiment [8] can be described thus: FRG1 promoter luciferase signal modulators, primary screen, FRG1 inhibition for FSHD, cell-based, C2C12 myotubes, firefly/Renilla luciferase, luminescence (AID 1084). The settings on record: higher = more signal, called active from +8 up or from −8 down.
The nature of experiment [9]: binders of probe aFST on microarray, primary screen, stem cell growth factor project, biochemical, small-molecule microarray, fluorescence 635/667 (AID 1086).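 Note: score merges 667 nm fluorescence with signal-to-noise of each printed compound spot.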 The settings on record: higher = more signal.
A short description of experiment [10]: binders of probe aHhip on microarray, primary screen, stem cell growth factor project, biochemical, small-molecule microarray, fluorescence 635/667 (AID 1087).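 Note: score merges spot fluorescence at 667nm with spot signal to noise ratio.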 The settings on record: higher = more signal.
In experiment [11] the test system is PRMT1 (protein arginine N-methyltransferase 1). Kind of experiment: PRMT1 binders on small-molecule microarrays, primary screen, biochemical, small-molecule microarray, 635 nm fluorescence (AID 1088).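 Note: binding of Prmt1 protein to compounds spotted on small-molecule microarray slides.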 The settings on record: small-molecule microarray binding, higher = more signal.
The nature of experiment [12]: yeast growth modulation, basal conditions, primary screen, YJM789 clinical isolate, OD600, 24 h (AID 1089).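 Note: growth of clinical yeast isolate S. cerevisiae YJM 789 seeded 1000 cells per well; test concentration not given here.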 The settings on record: S. cerevisiae YJM789 growth, higher = more signal, called active from +8 up or from −8 down.
The nature of experiment [13]: fission yeast growth modulation, primary screen, strain 972, OD600, 24 h, no modulator (AID 1090).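 Note: basal condition with compound alone and no growth modifier present; test concentration not given here.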 The note with it: S. pombe 972 growth, higher = more signal, called active from +8 up or from −8 down.
A short description of experiment [14]: S. cerevisiae growth modulation with rapamycin, primary screen, strain BY4716, OD600, 96 h (AID 1091). Note: test concentration not given here. The settings on record: higher = more signal, called active from +8 up or from −8 down.
The target in experiment [15] is Torsin-1A-interacting protein 2 (Homo sapiens) (UniProt Q8NFQ8). Kind of experiment: LULL1 binders on small-molecule microarray, primary screen, cell lysate, human LULL1 lysate, 635/667 nm fluorescence (AID 1092).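 Note: probe is lysate of COS7 cells overexpressing human LULL1; score merges per-feature 667 nm fluorescence with signal-to-noise.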 The settings on record: hLULL1 lysate binding, 635 nm fluorescence, higher = more signal.
Chain of Torsin-1A-interacting protein 2 (Homo sapiens) (Q8NFQ8 whole entry, looked up): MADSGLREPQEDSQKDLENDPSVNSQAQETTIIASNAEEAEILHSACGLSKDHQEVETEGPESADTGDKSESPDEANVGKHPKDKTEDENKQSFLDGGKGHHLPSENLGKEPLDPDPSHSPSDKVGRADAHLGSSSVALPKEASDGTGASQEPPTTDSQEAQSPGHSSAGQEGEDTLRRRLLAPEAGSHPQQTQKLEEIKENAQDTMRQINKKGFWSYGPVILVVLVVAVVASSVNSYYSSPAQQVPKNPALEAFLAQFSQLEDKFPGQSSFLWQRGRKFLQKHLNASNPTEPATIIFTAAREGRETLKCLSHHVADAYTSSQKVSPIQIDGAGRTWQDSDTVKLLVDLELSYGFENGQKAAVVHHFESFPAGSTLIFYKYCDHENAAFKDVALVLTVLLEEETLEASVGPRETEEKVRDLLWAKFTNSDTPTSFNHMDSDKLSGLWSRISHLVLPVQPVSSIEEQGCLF
The nature of experiment [16]: E. coli growth modulation, two-sided OD650, primary screen, E. coli filamentation project, strain DRC41, 24 h (AID 1093).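 Note: MC1000 strain lacking acrAB efflux and sulA so SOS filamentation is blocked; test concentration not given here.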 The settings on record: OD650, 24 h, higher = more signal, called active from +8 up or from −8 down.
A short description of experiment [17]: small-molecule microarray binders of probe aLefty2, primary screen, biochemical, biotinylated probe, 635/667 nm fluorescence (AID 1094).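 Note: score merges spot fluorescence near 667 nm with spot signal-to-noise ratio.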 The settings on record: higher = more signal.
Experiment [18] concerns Noggin (protein binding on small-molecule microarray). Description: Noggin binders on small-molecule microarray, primary screen, biochemical, 635/667 nm fluorescence (AID 1095).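 Note: score merges 667 nm feature fluorescence with signal to noise over triplicate slides.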 The settings on record: 635 nm fluorescence, higher = more signal.
Experiment [19] deals with Neurogenic locus notch homolog protein 3 (Homo sapiens) (UniProt Q9UM47). Kind of experiment: NOTCH3 binders on small-molecule microarray, primary screen, biochemical, 635/667 nm fluorescence (AID 1096). The note with it: NOTCH3 binding, 635 nm fluorescence, higher = more signal.
Experiment [20] is described as follows: small-molecule microarray binders of probe aEGFR, primary screen, biochemical, biotinylated probe, 635/667 nm fluorescence (AID 1097).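 Note: probe is a biotinylated anti-EGFR antibody binding compounds printed on slides; score combines fluorescence near 667 nm and signal to noise of each spot.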 The settings on record: higher = more signal.

Chain of Neurogenic locus notch homolog protein 2 (Homo sapiens) (Q04721 whole entry, looked up, canonical isoform): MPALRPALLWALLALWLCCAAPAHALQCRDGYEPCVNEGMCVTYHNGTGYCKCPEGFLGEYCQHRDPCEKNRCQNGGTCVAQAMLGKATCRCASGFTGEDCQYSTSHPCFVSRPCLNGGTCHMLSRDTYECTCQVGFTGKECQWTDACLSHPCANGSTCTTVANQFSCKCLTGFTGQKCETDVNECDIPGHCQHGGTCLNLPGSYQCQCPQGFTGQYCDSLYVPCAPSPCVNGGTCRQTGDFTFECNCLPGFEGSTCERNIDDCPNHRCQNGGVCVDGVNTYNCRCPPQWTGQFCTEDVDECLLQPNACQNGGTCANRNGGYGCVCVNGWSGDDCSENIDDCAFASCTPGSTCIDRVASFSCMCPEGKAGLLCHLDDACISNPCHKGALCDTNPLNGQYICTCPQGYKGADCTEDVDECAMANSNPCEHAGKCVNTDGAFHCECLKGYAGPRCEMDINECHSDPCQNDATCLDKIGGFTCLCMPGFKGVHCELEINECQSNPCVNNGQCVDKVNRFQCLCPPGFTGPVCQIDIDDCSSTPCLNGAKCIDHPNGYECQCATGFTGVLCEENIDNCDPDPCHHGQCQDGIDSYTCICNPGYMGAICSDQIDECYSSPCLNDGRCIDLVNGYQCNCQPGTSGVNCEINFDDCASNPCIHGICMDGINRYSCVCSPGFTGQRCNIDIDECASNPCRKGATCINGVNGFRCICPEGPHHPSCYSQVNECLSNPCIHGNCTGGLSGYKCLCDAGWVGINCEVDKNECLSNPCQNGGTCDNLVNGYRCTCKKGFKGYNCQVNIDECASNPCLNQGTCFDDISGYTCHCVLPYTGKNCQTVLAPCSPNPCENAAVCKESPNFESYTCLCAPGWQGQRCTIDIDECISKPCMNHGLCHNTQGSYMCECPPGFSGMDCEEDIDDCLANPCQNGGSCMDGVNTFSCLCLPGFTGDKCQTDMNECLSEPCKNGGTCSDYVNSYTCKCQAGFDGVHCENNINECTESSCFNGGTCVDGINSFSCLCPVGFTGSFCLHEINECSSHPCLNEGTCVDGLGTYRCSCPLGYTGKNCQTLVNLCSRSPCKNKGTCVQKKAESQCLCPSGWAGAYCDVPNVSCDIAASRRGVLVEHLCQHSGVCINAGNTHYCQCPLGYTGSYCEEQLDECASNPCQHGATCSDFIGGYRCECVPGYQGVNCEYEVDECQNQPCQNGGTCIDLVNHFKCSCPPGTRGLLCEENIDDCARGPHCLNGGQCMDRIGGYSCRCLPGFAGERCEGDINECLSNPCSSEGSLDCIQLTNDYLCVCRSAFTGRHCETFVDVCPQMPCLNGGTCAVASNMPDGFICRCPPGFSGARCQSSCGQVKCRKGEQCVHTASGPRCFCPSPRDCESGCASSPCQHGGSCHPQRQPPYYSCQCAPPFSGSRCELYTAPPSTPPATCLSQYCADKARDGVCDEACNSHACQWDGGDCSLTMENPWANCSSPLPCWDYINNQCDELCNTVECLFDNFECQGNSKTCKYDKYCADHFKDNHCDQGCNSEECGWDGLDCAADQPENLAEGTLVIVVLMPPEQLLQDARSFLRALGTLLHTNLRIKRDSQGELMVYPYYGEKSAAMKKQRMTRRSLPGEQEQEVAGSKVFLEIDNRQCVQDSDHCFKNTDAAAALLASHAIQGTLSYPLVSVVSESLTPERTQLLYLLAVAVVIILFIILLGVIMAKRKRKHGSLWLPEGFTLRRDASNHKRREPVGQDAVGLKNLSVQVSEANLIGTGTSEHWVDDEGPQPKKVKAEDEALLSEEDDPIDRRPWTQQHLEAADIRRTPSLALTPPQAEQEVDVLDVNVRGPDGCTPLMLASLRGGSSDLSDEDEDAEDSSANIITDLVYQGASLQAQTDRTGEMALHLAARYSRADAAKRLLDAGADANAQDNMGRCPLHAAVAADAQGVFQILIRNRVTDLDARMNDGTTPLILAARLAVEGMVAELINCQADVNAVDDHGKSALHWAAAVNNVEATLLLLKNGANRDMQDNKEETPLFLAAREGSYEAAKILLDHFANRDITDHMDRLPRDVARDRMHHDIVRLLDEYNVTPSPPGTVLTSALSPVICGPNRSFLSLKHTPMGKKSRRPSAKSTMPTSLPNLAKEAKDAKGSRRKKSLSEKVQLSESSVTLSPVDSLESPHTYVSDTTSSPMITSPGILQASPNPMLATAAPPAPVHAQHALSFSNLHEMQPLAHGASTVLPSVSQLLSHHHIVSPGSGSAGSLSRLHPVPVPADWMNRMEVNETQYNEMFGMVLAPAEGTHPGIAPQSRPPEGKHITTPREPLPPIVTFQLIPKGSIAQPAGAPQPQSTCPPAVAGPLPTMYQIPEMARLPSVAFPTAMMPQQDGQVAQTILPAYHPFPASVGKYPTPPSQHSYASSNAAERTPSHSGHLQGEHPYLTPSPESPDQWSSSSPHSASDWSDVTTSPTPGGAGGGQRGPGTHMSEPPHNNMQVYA

Take `CN(C)CCCCCCNC(=O)[C@@H]1C[C@@H]2C(=O)N[C@@H](Cc3ccccc3)C(=O)N2[C@@H]1c1cccc(OCCO)c1`: the composite z-score is 0.0797 in experiment [1]; 1.42 in [2]; -0.0605 in [3]; 0.215 in experiment [4]; 0.0438 in experiment [5]; 1.42 in experiment [6]. Further, the composite z-score in experiment [7] is 1.33; in experiment [9] it was 0.258; in experiment [10], 0.241; in experiment [11] it was 1.55; in experiment [15] it was 2.67; in experiment [17], 0.0498. Moreover, the composite z-score in [18] was 1.05; in experiment [19] it was 1.13; in experiment [20], -0.0492. Further, the z-score in experiment [8] was 3.59 (inactive); in [12] it was -1.49 (inactive); in experiment [13] it was -1.07 (inactive); in experiment [14], -0.567 (inactive); in experiment [16] it was 0.698 (inactive).
As for `CCOC1=C2C(c3ccc(C)cc3)N(S(=O)(=O)c3ccc(C)cc3)CC2n2c(=O)n(-c3ccccc3)c(=O)n2C1` (stereo not given), the composite z-score in experiment [1] is -0.19; in [2], 0.475; in experiment [3], 0.0876; in experiment [4], 0.94; in experiment [5], 1.55; in [6], 1.13. Further, the composite z-score in [7] was 0.0031; in [9], 0.701; in [10], -0.26; in experiment [11] it was 1.41; in experiment [15] it was 2.89; in [17], 0.152. Moreover, the composite z-score in experiment [18] amounted to 0.351; in experiment [19], 1.08; in [20] it was 0.0201. Also, the z-score in experiment [8] is -3.93 (inactive); in experiment [12] it was -0.281 (inactive); in experiment [13] it was 0.401 (inactive); in experiment [14], 1.73 (inactive); in experiment [16], -0.278 (inactive).
For the molecule `COc1ccc(C(O)C2C=CC3C(=O)N(c4ccccc4)C(=O)C3N2Nc2ccccc2)c2ccccc12` (stereo not given), the composite z-score was 0.782 in experiment [1]; -0.141 in [2]; -0.0201 in experiment [3]; 0.354 in [4]; 0.945 in experiment [5]; 0.724 in experiment [6]. The composite z-score in experiment [7] is 1.04; in experiment [9], 0.563; in experiment [10], -0.163; in experiment [11], 0.802; in experiment [15], 2.23; in experiment [17] it was 0.189. Moreover, the composite z-score in experiment [18] was -0.659; in experiment [19], 0.459; in [20], -0.0949. The z-score is -0.0953 (inactive) in experiment [8]; -1.41 (inactive) in [12]; 1.81 (inactive) in experiment [13]; -0.0303 (inactive) in experiment [14]; -0.807 (inactive) in [16].
Turning to `C=CCN1Cc2ccccc2C[C@@]2(COC(c3ccc(OCCCO)cc3)=N2)C1=O`, the composite z-score was 1.12 in experiment [1]; 0.391 in [2]; -0.0159 in [3]; 0.0999 in experiment [4]; 1.19 in experiment [5]; 1.05 in experiment [6]. Also, the composite z-score in experiment [7] was 1.31; in [9], 0.703; in [10], 0.0749; in experiment [11] it was 1.5; in experiment [15] it was 2.3; in experiment [17], 0.247. In addition, the values for the composite z-score in [18], in experiment [19] and in experiment [20] were 0.34, 0.454 and 0.052, respectively. Also, the z-score in experiment [8] is -3.79 (inactive); in experiment [12], -0.915 (inactive); in experiment [13], -4.77 (inactive); in [14] it was 0.817 (inactive); in experiment [16], 1.42 (inactive).
On to `COc1cc(NN2C(C(O)c3ccccc3)C=CC3C(=O)N(c4ccccc4)C(=O)C32)cc(OC)c1OC` (stereo not given), for which the composite z-score was -0.0824 in [1]; 0.215 in [2]; 0.135 in [3]; 1.13 in experiment [4]; 1.56 in [5]; 1.87 in [6]. Also, the composite z-score in experiment [7] was 1.38; in [9], 1.08; in experiment [10] it was -0.194; in experiment [11] it was 1.34; in experiment [15] it was 3.5; in [17], 0.17. Also, the composite z-score was found to be 0.833 in experiment [18], 1.03 in [19] and 0.016 in [20]. The z-score is 0.556 (inactive) in experiment [8]; 0.694 (inactive) in [12]; -0.933 (inactive) in experiment [13]; 0.126 (inactive) in [14]; -0.288 (inactive) in [16].
Consider `CCN(CC)c1ccc(N2CC=CC34O[C@@H]5C=CCOC(=O)[C@@H]5[C@H]3C(=O)N(CCCCCO)[C@@H]4C2=O)cc1` (stereo not given in full), for which the composite z-score was 0.594 in [1]; 2.08 in [2]; -0.129 in [3]; -0.39 in experiment [4]; -0.866 in experiment [5]; 1.42 in experiment [6]. Besides, the composite z-score in experiment [7] is 1.53; in experiment [9], -0.409; in experiment [10], -0.0618; in experiment [11], -0.456; in experiment [15] it was 2.74; in experiment [17] it was -0.138. The results for the composite z-score in [18], in experiment [19] and in [20] were -0.769, -0.589 and -0.201, respectively. Moreover, the z-score in experiment [8] was -0.309 (inactive); in [12] it was -0.821 (inactive); in experiment [13] it was -1.3 (inactive); in [14], -0.522 (inactive); in [16], 1.29 (inactive).
